Cruzain Triton – cruzain (T. cruzi) inhibition with detergent; purified cruzain, Z-FR-AMC fluorescence, 0.01% Triton; Potency, µM, hits mostly inhibitors; 200,000 compounds, 0.43% hits; AID 1478; note: nearly all actives have a fitted effect of over 40% in size
Target sequence (P25779 123-467 limits assumed): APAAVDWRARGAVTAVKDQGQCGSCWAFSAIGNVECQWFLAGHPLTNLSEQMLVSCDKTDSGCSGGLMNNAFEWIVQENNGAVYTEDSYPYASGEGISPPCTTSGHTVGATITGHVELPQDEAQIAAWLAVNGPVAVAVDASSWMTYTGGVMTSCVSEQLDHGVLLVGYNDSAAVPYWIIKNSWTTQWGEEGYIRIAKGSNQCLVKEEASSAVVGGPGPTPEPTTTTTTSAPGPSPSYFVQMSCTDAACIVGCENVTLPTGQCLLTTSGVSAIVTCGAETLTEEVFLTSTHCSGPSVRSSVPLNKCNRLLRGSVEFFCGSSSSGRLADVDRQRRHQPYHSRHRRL
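Detergent-containing run (0.01% Triton X-100) in acetate buffer pH 5.5 with 5 mM DTT: enzyme at 1.5 nM final, 15 min compound preincubation at room temperature, then 2 uM Z-FR-AMC substrate. Activity taken as 60 s fluorescence increase at 360/450 nm.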
FBPA Giardia inh – inhibitors of Giardia lamblia fructose-1,6-bisphosphate aldolase; AID 2451; purified Giardia FBPA; A8B2U2; Potency, µM (top dose mostly 59.6 µM), actives largely listed as inhibitors; 290,000 compounds, 0.71% hits; note: nearly all actives have a fitted effect of over 55% in size
Target sequence (A8B2U2 whole entry, looked up): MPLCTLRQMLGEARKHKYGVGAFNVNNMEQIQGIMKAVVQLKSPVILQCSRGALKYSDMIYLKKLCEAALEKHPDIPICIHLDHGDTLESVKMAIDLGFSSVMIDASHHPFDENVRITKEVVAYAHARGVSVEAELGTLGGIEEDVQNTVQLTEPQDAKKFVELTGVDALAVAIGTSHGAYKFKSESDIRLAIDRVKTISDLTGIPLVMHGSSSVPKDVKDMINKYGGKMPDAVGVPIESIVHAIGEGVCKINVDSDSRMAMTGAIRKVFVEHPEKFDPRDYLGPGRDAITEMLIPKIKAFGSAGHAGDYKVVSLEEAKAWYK
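Giardia FBPA (40 nM reagent) was preincubated 10 min at RT with compound (up to 57.5 uM final), then substrate plus GAPDH/TPI/NAD/arsenate coupling system with diaphorase/resazurin was added; resorufin fluorescence (525/598 nm) was read after 20 min.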
Cruzain noTriton – blocks cruzain activity in detergent-free assay | P25779 | purified cruzain, Z-FR-AMC fluorescence, no detergent | Potency, µM, most hits filed as inhibitors | 200,000 compounds, 2.3% hits; note: nearly all actives have a fitted effect of over 40% in size
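Detergent-free condition (0.00005% Triton X-100) in acetate buffer pH 5.5 with DTT. 1.5 nM enzyme and compound were pre-mixed 15 min, then 2 uM Z-FR-AMC substrate added; reaction progress from fluorescence change between first and third reads (60 s).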
Papain inh – counter-screen for cruzain inhibitors: papain inhibition; shares compounds with Cruzain Triton; purified papain, Z-FR-AMC fluorescence cleavage; Potency, µM, usual class: inhibitors; 410 compounds, 41% hits; AID 2161; note: nearly all actives have a fitted effect of over 35% in size
Of the large screens only hits and unclear results are named; the others gave an inactive call (follow-up assays come after a bar, where shown); ! = repeats disagree. Only a selection was taken, and hits are over-represented in it overall. Calls come from the whole dose curve; as a rule, active = well fitted curve in the direction sought with a large enough effect; inconclusive = small, poorly fitted or top-dose-only effect, or another doubt; inactive = no such curve, though single readings can be large; an effect the other way counts as inactive or inconclusive.

O=C(COC(=O)CNC(=O)C1CCCCC1)NC1CCCC1	none (no result: Cruzain Triton, FBPA Giardia inh, Cruzain noTriton) | Papain inh 32µM
Cn1c(SCC(=O)Nc2ccc3c(c2)oc2ccccc23)nnc1-c1ccccc1	Cruzain noTriton 13µM
CCOC(=O)C1CCCN(c2ncnc3c2cnn3-c2ccc(C)c(Cl)c2)C1 (stereo not drawn)	none (no result: FBPA Giardia inh)
C(=C\c1nc2ccccc2[nH]1)/c1ccccc1	Cruzain noTriton 20µM
CCN(CC)C(=O)CC(c1ccc(OC)cc1)c1c(OC)cc(OC)c2c(-c3ccccc3)cc(=O)oc12 (stereo not drawn)	none (no result: Cruzain Triton, Cruzain noTriton)
Cn1c(SCCC#N)nnc1-c1ccc(F)cc1	none (no result: Cruzain Triton, Cruzain noTriton)
O=C(CSc1oc(-c2ccccc2)nc1S(=O)(=O)c1ccc(Br)cc1)c1ccccc1	Cruzain noTriton 12.6µM (no result: FBPA Giardia inh)
CC1=C(C(=O)Nc2ccc(C)cc2C)C(CC(C)C)n2nc(SCc3ccccc3C)nc2N1 (stereo not drawn)	none (no result: FBPA Giardia inh)
CCOc1ccc(C(=O)c2ccc(O)c(O)c2O)cc1	FBPA Giardia inh 16µM
O=C(Nc1ccc(F)c(F)c1)C1CCCN1S(=O)(=O)c1cccc2nsnc12 (stereo not drawn)	none (no result: FBPA Giardia inh)
Fc1cnc(N2CCc3ccccc32)nc1N1CCc2ccccc21	Cruzain noTriton 3.16µM
CN1CCN(c2ncc3nc(-c4cc(F)cc(F)c4)c(=O)n(CCC#N)c3n2)CC1	FBPA Giardia inh inconclusive
COc1ccc(NC(=S)N/N=C/c2ccc(F)cc2)cc1OC	none (no result: Cruzain Triton, Cruzain noTriton)
Cc1cccc(CS(=O)(=O)CC2Nc3ccc(C(=O)NCc4ccccc4Cl)cc3NC2=O)c1 (stereo not drawn)	Cruzain noTriton inconclusive (no result: FBPA Giardia inh)
COc1cc2ccccc2cc1C(=O)Nc1ccc(Cl)c(-c2nc3ccccc3o2)c1	Cruzain noTriton 3.16µM (no result: FBPA Giardia inh)
O=C1/C(=C/c2ccccc2)NC(=S)N1C(c1ccccc1)c1ccccc1	Cruzain noTriton 20µM
COc1ccccc1Nc1nc(-c2ccccc2Cl)c2cc(Br)ccc2n1	none (no result: FBPA Giardia inh)
CCn1c(CCCNC(=O)c2cccs2)nc2ccccc21	none
COc1cccc(NC(=O)C(=O)N/N=C/c2cc(C)n(-c3ccc(Cl)c(Cl)c3)c2C)c1	Cruzain noTriton 16µM
Cc1cc(/C=C2/SC(=S)N(c3ccc([N+](=O)[O-])cc3)C2=O)c(C)n1-c1cccnc1	Cruzain noTriton 15.8µM
O=C(CNC(=O)C1CCCCC1)OCC(=O)c1ccc(F)cc1	none (no result: Cruzain Triton, FBPA Giardia inh, Cruzain noTriton) | Papain inh 16µM
O=C(NCc1cccs1)c1nn(-c2ccccc2F)nc1CO	none (no result: FBPA Giardia inh)
CC1(C)Cc2c(c(-c3ccccc3)[nH]c(=O)c2C#N)CS1	none
O=C1CC(c2ccc(F)cc2)Cc2nc(N3CCc4ccccc43)ncc21 (stereo not drawn)	Cruzain noTriton inconclusive
COc1ccc(S(=O)(=O)N2Cc3ccccc3CC2C(=O)Nc2ccc3c(c2)OCO3)cc1 (stereo not drawn)	Cruzain noTriton 25µM
O=C(NCc1nc2ccccc2[nH]1)c1cc2ccccc2oc1=O	Cruzain Triton 14µM, Cruzain noTriton 7.9µM
CCCSc1nc2sc3c(c2c(=O)n1-c1ccc(C)c(Cl)c1)CCN(C(C)=O)C3	Cruzain noTriton inconclusive (no result: FBPA Giardia inh)
Cc1ccc(S(=O)(=O)N[C@@H](Cc2ccccc2)C(=O)CCl)cc1	Cruzain Triton 7.1µM, Cruzain noTriton 3.2µM | Papain inh 16µM!
O=C(/C=C/c1ccc(Cl)c([N+](=O)[O-])c1)Nc1ccc(N2CCCC2)c(Cl)c1	Cruzain noTriton 20µM
N#Cc1ccc(NC(=O)COC(=O)CNC(=O)C2CCCCC2)cc1	Cruzain Triton 4µM, Cruzain noTriton 4µM | Papain inh inactive
O=C(CNC(=O)C1CCCCC1)OCC(=O)c1ccc([N+](=O)[O-])cc1	none (no result: Cruzain Triton, FBPA Giardia inh, Cruzain noTriton) | Papain inh 16µM
CC1Cc2ccccc2N1Cc1nc2cc(C(F)(F)F)ccc2c(=O)[nH]1 (stereo not drawn)	Cruzain noTriton 25.1µM
CCOC(=O)C1=NO[C@@]2(C=C(Br)C3(OCCCO3)[C@H]3O[C@H]32)C1	none (no result: Cruzain Triton, Cruzain noTriton)
Cc1ccc(-n2ncc(C(=O)Nc3ccc4c(c3)OCCO4)c2C2CCN(C(=O)OC(C)(C)C)CC2)cc1C	none (no result: FBPA Giardia inh)
COc1ccc(NC(=O)c2c(NC(=O)C(F)(F)F)sc3c2CCCCC3)cc1	none (no result: FBPA Giardia inh)
COc1ccc(OC)c(C2=Nn3c(nnc3-c3ccccc3C)SC2)c1	none (no result: Cruzain Triton, Cruzain noTriton)
CCCSC(=O)Cl	none (no result: FBPA Giardia inh)
COc1ccc(/C=C2\SC(N3CCCCC3)=NC2=O)cc1	none (no result: Cruzain Triton, Cruzain noTriton)
CCC(=O)NCC(=O)OCC(=O)c1ccccc1	none
COC(=O)c1ccc(-c2nc3cc(Cl)c(N)cc3s2)cc1	FBPA Giardia inh inconclusive, Cruzain noTriton 7.94µM
Cc1cc(S(=O)(=O)C(CNC(=O)COc2ccc(Cl)cc2)c2cccs2)ccc1F (stereo not drawn)	none (no result: FBPA Giardia inh)
O=C(CSc1nnc(SCc2cccc3ccccc23)s1)c1ccc2c(c1)OCO2	Cruzain noTriton 25.1µM
CC(=O)Nc1ccn(C2OC(C(COC(C)=O)NC(=O)C(COCc3ccccc3)NC(=O)OC(C)(C)C)C(OC(C)=O)C2OC(C)=O)c(=O)n1 (stereo not drawn)	none (no result: Cruzain Triton, Cruzain noTriton)
COc1cccc(-c2cc(C(=O)Nc3ccc4c(c3)OCCO4)c3ccccc3n2)c1	FBPA Giardia inh inconclusive, Cruzain noTriton inconclusive
Cc1cccc(N2CCN(C(c3ccc(F)cc3)c3nnc(-c4ccccc4)o3)CC2)c1C (stereo not drawn)	Cruzain noTriton inconclusive (no result: FBPA Giardia inh)
C[C@H]1C2Cc3ccc(O)cc3[C@]1(C)CCN2CC1CC1	none
OC1OC[C@H](O)[C@@H](O)[C@@H]1O (stereo partly drawn)	none (no result: Cruzain Triton, Cruzain noTriton)
Cc1oc(=O)c(NC(=O)c2cccc(Cl)c2)cc1C(=O)c1ccccc1	Cruzain Triton 1.3µM, Cruzain noTriton 0.63µM | Papain inh inactive
CCc1ccc(CNC(=O)CSCc2cnn(-c3ccccc3)c2-n2cccc2)cc1	none (no result: FBPA Giardia inh)
Cc1ccc(-c2nc3ccccc3s2)cc1NC(=S)NC(=O)/C=C/c1ccco1	Cruzain noTriton 16µM
Cc1cc2nc(-c3ccc(SCC(=O)NC(C)C)nc3)[nH]c2cc1C	none (no result: Cruzain Triton, Cruzain noTriton)
N[C@@H](Cc1cc(CP(=O)(O)O)cc(-c2ccccc2Cl)c1)C(=O)O	FBPA Giardia inh inconclusive
CCCN(CCC)S(=O)(=O)c1ccc2c(c1)N(CC(=O)NC(C)c1ccccc1)C(=O)CS2 (stereo not drawn)	none (no result: FBPA Giardia inh)
Cc1cccc(NC(=O)c2ccc(-c3ccccc3)s2)c1	none (no result: FBPA Giardia inh)
Cc1noc(NC(=O)Nc2ccccc2F)c1C#N	none (no result: FBPA Giardia inh)
Cc1cccc(Cc2c(C)nc3nc(SCc4ccccc4C)nn3c2C)c1	none (no result: FBPA Giardia inh)
COc1cccc(N2CCN(C(=O)c3cnn(-c4ccc(C)cc4C)c3C3CCN(C(=O)OC(C)(C)C)CC3)CC2)c1	Cruzain noTriton inconclusive (no result: FBPA Giardia inh)
OCCCNCc1ccncc1	none (no result: FBPA Giardia inh)
O=C1C[C@H](c2ccccc2Cl)N1S(=O)(=O)c1ccccc1[N+](=O)[O-]	none (no result: Cruzain Triton, Cruzain noTriton)
COc1ccc(NS(=O)(=O)c2cc(NC(=O)/C=C/c3ccccc3OC)ccc2N2CCCCC2)cc1	Cruzain noTriton 3.2µM | Papain inh inactive
O=C(CNC(=O)C1CCCCC1)OCC(=O)c1ccc(-c2ccccc2)cc1	none (no result: Cruzain Triton, FBPA Giardia inh, Cruzain noTriton) | Papain inh inactive

Assay outcomes from PubChem BioAssay.
